For experiment [1], the system named is XIP peptide (Xip251-270) binding. The experiment in a line: small-molecule binders of XIP peptide, primary screen, biochemical, small-molecule microarray, fluorescence 635/667 nm, 0.1 µg/mL protein (AID 1182). Particulars: fluorescent protein binding, 635 nm, higher = more signal, called active from +8 up or from −8 down.
Experiment [2] relates to XIP peptide (Xip251-270). The experiment in a line: small-molecule binders of XIP peptide, primary screen, biochemical, small-molecule microarray, fluorescence 635/667 nm, 0.5 µg/mL protein (AID 1183). Particulars: small-molecule microarray binding, fluorescence 635 nm; higher = more signal.
The nature of experiment [3]: Plasmodium falciparum growth inhibition, primary screen, strain 3D7, DAPI fluorescence, 100 nL (AID 1184).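 Also: parasites grown inside human red blood cells in medium with human serum.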 The note with it: P. falciparum 3D7 growth, 3 d, higher = more signal.
The target of experiment [4] is Homeobox protein Hox-A13 (Mus musculus) (UniProt Q62424). In words: inhibitors of HoxA13-DNA binding, primary screen, biochemical, fluorescence polarization, labeled oligonucleotide (AID 1185). The note with it: 15 min, higher = more signal, called active from +8 up or from −8 down.
Experiment [5] in a line: inhibitors of hydroxyurea-induced Chk1 phosphorylation, primary screen, imaging, HeLa, phospho-Chk1 antibody, percent positive cells (AID 1186). Particulars: hydroxyurea-induced phospho-Chk1 immunofluorescence imaging, higher = more signal.
A short description of experiment [6]: inhibitors of hydroxyurea-induced Chk1 phosphorylation, primary screen, imaging, HeLa, phospho-Chk1 nuclear intensity (AID 1187). The note with it: hydroxyurea-induced phospho-Chk1 immunofluorescence imaging, higher = more signal.

Activity calls are given as the source filed them. Unless noted, no rule for the calls is given here.

Sequence of Homeobox protein Hox-A13 (Mus musculus) (Q62424 whole entry, looked up): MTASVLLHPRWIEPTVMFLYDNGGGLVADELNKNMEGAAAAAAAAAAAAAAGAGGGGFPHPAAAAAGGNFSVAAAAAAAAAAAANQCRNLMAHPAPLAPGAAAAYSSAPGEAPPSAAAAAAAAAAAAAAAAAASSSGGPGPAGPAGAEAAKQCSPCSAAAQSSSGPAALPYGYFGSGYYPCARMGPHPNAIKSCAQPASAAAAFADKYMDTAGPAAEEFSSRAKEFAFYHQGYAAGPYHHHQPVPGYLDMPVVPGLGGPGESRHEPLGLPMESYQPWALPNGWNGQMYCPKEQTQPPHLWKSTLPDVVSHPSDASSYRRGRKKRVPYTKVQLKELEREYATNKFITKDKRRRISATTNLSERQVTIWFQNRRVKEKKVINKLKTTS

For the compound `CCOC(=O)C1=C[C@@H](C(C)(C)C)N(S(=O)(=O)c2ccc(C)cc2)[C@H]1c1ccc(OC)cc1`, the composite z-score in experiment [1] was 0.58 (inactive); in experiment [2], 0.582. Besides, the z-score was -1.88 in experiment [3], -0.488 (inactive) in experiment [4], 0.15 (inactive) in experiment [5] and 0.503 (inactive) in experiment [6].

With `CCCC[C@@H](O)C1=C(C)Cn2c(=O)n(-c3ccccc3)c(=O)n2[C@H]1CO`, the composite z-score in experiment [1] is -0.387 (inactive); in experiment [2], 0.0389. The z-score in experiment [3] was 0.0686; in experiment [4] it was -0.901 (inactive); in experiment [5], -0.522 (inactive); in experiment [6] it was -0.621 (inactive).

Consider `COC(=O)Cn1c(C(=O)N(C)C)cc2c1C[C@H]1CN(C(=O)c3ccccc3)[C@@](Cc3ccccc3)(C(=O)OC)[C@@H]21`, for which the figures for the composite z-score in experiment [1] and in experiment [2] were -0.0872 (inactive) and 0.661, respectively. Also, the z-score in experiment [3] was 0.645; in experiment [4] it was -4.29 (inactive); in experiment [5], -0.12 (inactive); in experiment [6], 0.286 (inactive).

With `COc1ccc(C(O)C2C=CC3C(=O)N(c4ccccc4)C(=O)C3N2Nc2ccccc2F)c2ccccc12` (configuration not stated), the composite z-score in experiment [1] was 1.56 (inactive); in experiment [2] it was 0.795. In addition, the z-score in experiment [3] was 0.482; in experiment [4], -3.14 (inactive); in experiment [5], 0.0395 (inactive); in experiment [6], -0.3 (inactive).

With `CO[C@H]1O[C@H](CO)[C@@H](OC(=O)CCc2ccccc2)[C@@H]2OC(=O)[C@@H](Cc3ccc4ccccc4c3)C/C=C/C[C@H](Cc3ccc4ccccc4c3)C(=O)O[C@@H]12`, the composite z-score in experiment [1] is 0.204 (inactive); in experiment [2] it was 0.448. For the same compound, the z-score in experiment [3] was -2.13; in experiment [4], -4.15 (inactive); in experiment [5], -0.267 (inactive); in experiment [6], -0.343 (inactive).

With `[N-]=[N+]=NCc1ccccc1C[C@@]1(C(=O)NCCN2CCOCC2)N=C(c2ccc(OCCCO)cc2)O[C@@H]1c1ccccc1`, the composite z-score in experiment [1] is 0.682 (inactive); in experiment [2] it was 0.629. Further, the z-score is -2.11 in experiment [3], -4.43 (inactive) in experiment [4], 0.174 (inactive) in experiment [5] and 0.47 (inactive) in experiment [6].

`O=C1c2ccccc2[C@@]2(Cc3ccccc3N(CC(F)(F)F)C2=O)[C@H](c2ccc(CO)cc2)N1Cc1ccccc1`: the composite z-score was -0.158 (inactive) in experiment [1] and -0.48 in experiment [2]. Also, the z-score was -1.17 in experiment [3], 1.26 (inactive) in experiment [4], -0.191 (inactive) in experiment [5] and -0.494 (inactive) in experiment [6].

`CC(C)c1ccc(NN2C(C(O)c3ccccc3)C=CC3C(=O)N(c4ccccc4)C(=O)C32)cc1` (configuration not stated): the composite z-score was 0.542 (inactive) in experiment [1] and 0.602 in experiment [2]. The z-score in experiment [3] was -0.164; in experiment [4], -1.36 (inactive); in experiment [5] it was -1.43 (inactive); in experiment [6] it was -1.77 (inactive).

On to `COc1ccc([Si](C)(C)[C@H]2[C@H](CC(=O)N3CCC[C@H]3CO)O[C@@]3(C(=O)N(C)c4c(Br)cc(C)cc43)[C@@H]2C)cc1`, for which the composite z-score in experiment [1] was 1.14 (inactive); in experiment [2], 0.341. In addition, the z-score in experiment [3] was -1.56; in experiment [4], -5.84 (inactive); in experiment [5] it was 0.27 (inactive); in experiment [6] it was 0.523 (inactive).

In the case of `COC(=O)C(CC#Cc1ccc2c(c1)[C@]1(C(=O)N2)[C@H](C(N)=O)[C@H]2C(=O)O[C@H](c3ccccc3)[C@H](c3ccccc3)N2[C@@H]1c1ccccc1OCCO)C(=O)OC`, the composite z-score was 0.898 (inactive) in experiment [1] and 0.817 in experiment [2]. In addition, the z-score in experiment [3] is -2.08; in experiment [4], -1.12 (inactive); in experiment [5] it was -0.49 (inactive); in experiment [6], -0.137 (inactive).

With `CC(C)C[C@@H]1NC(=O)[C@@H]2C[C@H](C(=O)NCCCCCNC(=O)CS)[C@H](c3ccc(O)cc3)N2C1=O`, the composite z-score in experiment [1] was 0.741 (inactive); in experiment [2], 0.56. Further, the z-score is -1.13 in experiment [3], -0.472 (inactive) in experiment [4], 0.581 (inactive) in experiment [5] and 0.313 (inactive) in experiment [6].

On to `COC(=O)[C@]1(Cc2ccccc2CN=[N+]=[N-])N=C(c2ccc(OCCCO)cc2)O[C@@H]1c1ccccc1N=[N+]=[N-]`, for which the composite z-score is 0.0771 (inactive) in experiment [1] and 0.724 in experiment [2]. The z-score in experiment [3] is -2.04; in experiment [4], 0.381 (inactive); in experiment [5] it was -0.485 (inactive); in experiment [6] it was -0.543 (inactive).

Regarding `CO[C@H]1O[C@H](CO)[C@@H](OC(=O)Nc2ccccc2)[C@@H]2OC(=O)[C@@H](Cc3ccccc3)C/C=C/C[C@H](Cc3ccccc3)C(=O)O[C@@H]12`, the values for the composite z-score in experiment [1] and in experiment [2] were 0.0585 (inactive) and 0.455, respectively. In addition, the z-score in experiment [3] is 0.232; in experiment [4], -0.539 (inactive); in experiment [5] it was -0.741 (inactive); in experiment [6], -0.467 (inactive).

As for `CC(C)[Si](C#Cc1ccccc1)(O[C@H](c1ccccc1)c1cn(Cc2ccccc2)nn1)C(C)C`, the composite z-score was 0.0554 (inactive) in experiment [1] and 0.877 in experiment [2]. In addition, the z-score is -1.18 in experiment [3], -1.11 (inactive) in experiment [4], 0.0998 (inactive) in experiment [5] and 0.124 (inactive) in experiment [6].

Consider `O=C1O[C@@H](c2ccccc2)[C@@H](c2ccccc2)N2[C@@H](c3ccccc3OCCO)[C@]3(C(=O)Nc4ccc(C#CC5(O)CCCCCC5)cc43)[C@@H](C(=O)N3CCCCCCC3)[C@H]12`, for which the composite z-score in experiment [1] is 5.76 (inactive); in experiment [2] it was 0.878. Further, the z-score in experiment [3] was -2.38; in experiment [4], 4.83 (inactive); in experiment [5], 0.503 (inactive); in experiment [6], 0.639 (inactive).

For `CC(C)c1ccc(NN2C(C(O)C(C)c3ccccc3)C=CC3C(=O)N(c4ccccc4)C(=O)C32)cc1` (configuration not stated), the composite z-score in experiment [1] was 2.17 (inactive); in experiment [2], 0.77. Further, the z-score in experiment [3] is -0.119; in experiment [4], -2.2 (inactive); in experiment [5], 0.545 (inactive); in experiment [6] it was 0.739 (inactive).

As to `O=C(N1CCOCC1)[C@]1(CCS(=O)(=O)c2ccccc2)N=C(c2ccc(OCCCO)cc2)O[C@@H]1c1ccccc1`, the values for the composite z-score in experiment [1] and in experiment [2] were 1.24 (inactive) and 0.717, respectively. In addition, the z-score in experiment [3] was -2.21; in experiment [4], -4.54 (inactive); in experiment [5], -0.141 (inactive); in experiment [6], 0.0352 (inactive).
